TGFb SMAD3 inh: TGF-b pathway inhibition | HepG2 CAGA-GFP TGF-b/SMAD3 reporter, GFP fluorescence, 18 h; TGF-beta stimulated, 500 pg/mL final | Potency, µM (highest dose often 46.1 µM), usual class: inhibitors | 1.2% of 410,000 active | AID 588855; further: nearly all actives have a fitted effect of over 65% in size
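GFP signal (ex488/em500-530) from TGF-beta-stimulated HEPG2 CAGA-GFP cells, 500 pg/mL final, 18 h at 37 degrees C in DMEM plus 1% FBS, normalized to unstimulated and DMSO-stimulated controls.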
Giardia killer: kills Giardia lamblia; Giardia lamblia trophozoite viability; activity change, % at 7.66 µM, hits read low; 0.15% of 340,000 active; in the data active means activity change below about -80%; inconclusive means between about -30% and that limit;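 further: parasites exposed to compound for two days anaerobically before the ATP read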
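Trophozoites 100 cells/well + cpd; 48 hrs, 37 deg C, anaerobic. ATPLite 1-Step added, 15-30 min RT, luminescence read (ATP-based viability).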
HT1080-NT tox: kills 2HG-producing HT-1080-NT fibrosarcoma cells. 1.6% of 360,000 active. Potency, µM (doses to about 46.1 µM), actives largely listed as cytotoxic. AID 686970. HT-1080-NT fibrosarcoma viability, CellTiter-Glo ATP luminescence, 48 h;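 further: NT is the 2HG producing partner of a matched IDH1 knockdown line; nearly all actives have a fitted effect of over 55% in size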
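Luminescent CellTiter-Glo readout after 48 hours of compound exposure at 37 degrees C defined viability of HT-1080-NT cells. Activity was normalized to DMSO wells and cell-free media wells; concentration-response curves were fitted and assigned curve classes.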
IL1B secr inh: inflammasome signaling inhibition, IL-1 beta readout; THP-1 LPS/ATP IL-1B secretion, AlphaLISA, 16 h; hits give low values; activity change, % at 57.5 µM; 4.7% of 360,000 active; AID 743279; in the data active means activity change below about -50%; inconclusive means mostly about -30% to -49%
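Secreted IL-1B measured by AlphaLISA bead assay after 16 h compound exposure of THP-1 cells; compounds (final up to 57.5 uM) added 1 h before LPS (250 ng/mL) and ATP (1.25 mM) stimulation; lower signal means less secretion.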
HepG2 tox: kills HepG2 cells in TGF-b inhibitor counter-screen; Potency, µM (top dose mostly 46.1 µM), most hits filed as cytotoxic; AID 588856; HepG2 CAGA-GFP viability, ATP luminescence, 18 h; 0.76% of 410,000 active
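CellTiter-Glo luminescence gave cytotoxicity after 18 hours at 37 degrees C. The cells were HepG2 CAGA-GFP in 1% FBS DMEM, stimulated with 500 pg/mL TGF-beta after compound addition. %Activity was normalised to no-cell wells (complete cell-killing) and DMSO (no toxicity), and curves were fitted and classified.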
HT1080 IDH1KD tx: toxicity to HT-1080 IDH1 knockdown cells (counter line). 2% of 360,000 active. HT-1080 IDH1 knockdown viability, ATP luminescence, 48 h. Potency, µM (series often up to 46.1 µM), usual class: cytotoxic. AID 686971
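Using the IDH1-knockdown HT-1080 line run in the same batch and compound series as the NT line, viability after 48 h at 37 °C was determined by CellTiter-Glo luminescence and expressed as % activity.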
Hits are given with their value; . = inactive; ? = inconclusive; / = not tested or not shown. Compounds with a hit are over-represented: about 6.5% of the library has one in this group of screens. Unless noted, the call rests on the fitted dose curve; in most records, active means well fitted curve in the direction sought with a large enough effect; inconclusive means small, poorly fitted or top-dose-only effect, or another doubt; inactive means no such curve, though single readings can be large; an effect the other way counts as inactive or inconclusive.

SMILES	TGFb SMAD3 inh	Giardia killer	HT1080-NT tox	IL1B secr inh	HepG2 tox	HT1080 IDH1KD tx
CC(=O)Nc1cccc(-c2ccnc3c2CC(C(=O)Nc2ccccc2)O3)c1 (stereo unspecified)	.	/	.	?	.	.
O=C(Nc1ccc(Cl)c(C(F)(F)F)c1)C1Cc2c(-c3ccccc3)ccnc2O1 (stereo unspecified)	14µM	/	?	.	11µM	?
Cc1oc2ncnc(N3CCOCC3)c2c1C(=O)NCc1ccc(Cl)cc1	.	/	/	/	.	/
O=S(=O)(c1ccc(Cl)c(Cl)c1)c1snnc1-c1ccccc1	?	.	16.4µM	-116.3	15.8µM	8.2µM
COc1cccc(-c2csc(N3CCN(C(=S)Nc4cccc(Cl)c4)CC3)n2)c1	?	.	?	-81	.	?
CNc1csc(C)c(C)c1=O	.	.	.	.	.	.
CC(C)Cn1c(/C=C/c2ccccc2)nc2ccccc21	.	.	?	-66	.	.
COc1ccc(CCC(=O)NC2CCCN(Cc3ccc(Cl)cc3)C2)cc1OC (stereo unspecified)	.	.	.	.	.	.
CCN(CC)c1ccc(/C=N/NC(=O)Cc2nnc(NC(=O)Nc3ccccc3)s2)cc1	?	.	21µM	.	.	15µM
COc1ccc(Cn2nnnc2C(c2cc3cccc(C)c3[nH]c2=O)N2CCN(C)CC2)cc1 (stereo unspecified)	.	.	.	.	.	.
Oc1ccccc1/C=N/Nc1nccnc1Cl	.	.	?	.	.	?
O=[N+]([O-])C(/C=C(/Cl)[N+](=O)[O-])=C(N1CCCCC1)N1CCCCC1	?	-93.7	.	/	.	?
O=C(Oc1ccc(Cl)cc1)c1ccc2nccnc2c1	.	.	.	.	.	.
Oc1ccc(Cl)cc1Nc1nc(NCC2CCCO2)c2ccccc2n1 (stereo unspecified)	?	.	/	/	.	/
N/C(CCS(=O)(=O)c1ccc(Cl)cc1)=N\OC(=O)c1ccccc1Cl	.	.	?	-51	.	?
Cc1cccc(NC(=O)c2ccc(C(=O)Nc3cccc(C)c3)nc2)c1	?	.	?	.	.	21µM
O=C(NCc1ccccc1)c1cc(=O)[nH]c2ccccc12	.	.	.	.	.	.
O=S(=O)(c1c(Cl)cc(Br)cc1Cl)N1CCN(C(=S)NC2CC2)CC1	.	.	.	-84.6	.	.
Cc1ccccc1NC(=O)CSCC(=O)Nc1ccccc1C	.	.	.	.	.	.
CCN(CC)C(=O)[C@H]1CC(CC(=O)NCCN2CCOCC2)C(=O)N2CCc3c([nH]c4ccc(OC)cc34)[C@]12C (stereo partly specified)	.	.	.	.	.	.
CC(C)c1ccc(CC(=O)N2CCC2(C)C(=O)NCC(C)(C)C)cc1 (stereo unspecified)	.	/	.	-74	.	.
Cc1c(CCOC(=O)C23CC4(C)CC(C)(CC(C)(C4)C2)C3)sc[n+]1CC(=O)c1ccccc1	10µM	.	?	-192.3	20µM	?
COCCNC(=O)c1cc2sc3ccccc3c2s1	.	.	.	.	.	.
O=C(N/N=C/c1ccc([N+](=O)[O-])o1)c1ccccc1-n1cccc1	10µM	-98.6	?	-66.0	.	?

Source: PubChem BioAssay
